Experimental data published in PubChem BioAssay AID2685 (National Center for Advancing Translational Sciences (NCATS), 2010).
Screen size: about 320,000 compounds; about 2,100 (0.66%) were called active. About 53% were inconclusive and are not listed. The call rests on the fitted dose curve; in most records, active means well fitted inhibition curve with a large enough effect in the signal ratio, with a control signal flat (not every such curve was filed as active); inconclusive means small, poorly fitted or top-dose-only effect, or effect the other way, or a change in a side signal; inactive means flat fitted curve, though single readings scatter; the % refers to the signal ratio. The list comes from a sample in which actives are over-represented; it also holds similar structures and randomly drawn compounds.

Test: qHTS Assay for Lipid Storage Modulators in Drosophila S3 Cells;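 on cell number change: cells counted by Cell Tracker Red CMTPX staining in the red channel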; on lipid storage change, negative = inhibition: on the % scale 0 is the no-effect control and ±100 the full control effect
Settings: BODIPY lipid droplet fluorescence, 18-24 h, cells fed with added oleic acid; cell number change: measured here: cell count max response; series mostly up to 46.1 µM; lipid storage change, negative = inhibition: at the top concentration
Summary of the method: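 Drosophila S3 cells got compounds at several concentrations plus oleic acid (400 uM solution). Laser-scanning cytometry with 488 nm excitation read lipid droplets at 500-530 nm and cells at 575-640 nm. Percent activity was relative to 20 uM Triacsin C.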
Potency means the concentration at half of the fitted maximal effect.

Row | Compound | lipid storage change, negative = inhibition | cell number change | outcome | Potency
1 | Cc1ccc(N(C(=O)CCCC(=O)Nc2ccccn2)C(C(=O)NC2CCCC2)c2ccc(O)cc2)cc1C (stereo not given) | – | -6.35% | inactive | –
2 | CC1(C)CC(=O)C2=C(C1)Oc1ncn(Cc3ccco3)c(=N)c1C2c1ccccc1 (stereo not given) | 19.1% (inactive) | -0.936% | – | –
3 | COc1cccc(NS(=O)(=O)CC23CCC(CC2=O)C3(C)C)c1 (stereo not given) | – | -15% | – | 3.66 µM (active)
4 | COc1ccccc1NS(=O)(=O)c1ccc2oc(=S)[nH]c2c1 | 0.324% (inactive) | 9.13% | – | –
5 | CC(=O)Nc1ccc(S(=O)(=O)NC(C)c2nc(-c3ccccc3)no2)cc1 (stereo not given) | – | 16.2% | inactive | –
6 | COC(=O)C(C)Sc1n[nH]c(=S)s1 (stereo not given) | – | 12.5% | – | 18.4 µM (active)
7 | O=[N+]([O-])c1cnc2ccccc2c1 | – | 16.2% | inactive | –
8 | O=C(NCC1CC1)c1ccc2c(c1)S(=O)(=O)c1cc(Cl)ccc1C2=O | 5.36% (inactive) | 7% | – | –
9 | COc1cc(C(=O)NCCc2ccc(F)cc2)c([N+](=O)[O-])cc1OC | – | – | inactive | –
10 | N#C/C(C(=O)Oc1ccccc1)=C1\C=Cc2ccccc2N1 | -11.1% (inactive) | -1.92% | – | –
11 | O=C(O)C1CCCN1C(=O)Oc1ccccc1 (stereo not given) | – | 0.79% | – | 23.1 µM (active)
12 | COCCNC(=O)CSc1nc2ccccc2c(=O)n1CCC(=O)NCCc1ccc(OC)c(OC)c1 | – | -7% | inactive | –
13 | CC(C)(C)C1CCC(=O)N(CCSc2ccccc2)CC1 (stereo not given) | – | -4.53% | – | 6.51 µM (active)
14 | COc1cc(/C=C/C(=O)c2ccc(NS(=O)(=O)c3ccc(C)cc3)cc2)cc(OC)c1O | -10.6% (inactive) | -14.2% | – | –
15 | COc1nn(-c2ccccc2)c(=O)c(Cl)c1Cl | – | -20% | – | 11.6 µM (active)
16 | O=C(CNC(=O)c1ccco1)OCC(=O)c1ccc(Cl)cc1 | -4.23% (inactive) | 3.11% | – | –
17 | COC(=O)c1cc2c(=O)c3ccccc3oc2nc1C | -1.05% (inactive) | 21.3% | – | –
18 | COCCn1nnnc1C(c1ccccc1OC)N1CCN(c2ccccc2)CC1 (stereo not given) | 19% (inactive) | 8.57% | – | –
19 | CN(C)CCn1c2ccccc2c2nc3ccc([N+](=O)[O-])cc3cc21 | – | -46.5% | – | 7.31 µM (active)
20 | COc1ccc(NC(=O)Nc2nnc(Cc3ccc(F)cc3)s2)cc1 | 2.57% (inactive) | -7.21% | – | –
21 | Cc1ccc(CSCc2ccc(C(=O)NCCCN3CCOCC3)o2)cc1 | -1.21% (inactive) | – | – | –
22 | CCOC(=O)C1CCCN(CCC(C)c2ccccc2)C1 (stereo not given) | 13.5% (inactive) | 2.31% | – | –
23 | COC(=O)c1cc(C(=O)OCC(=O)NCc2cccs2)cc([N+](=O)[O-])c1 | -3.38% (inactive) | -8.04% | – | –
24 | O=C(O)CCC(=O)OCC1CCCO1 (stereo not given) | – | -20.4% | – | 23.1 µM (active)
25 | CN(C)C(CNC(=O)c1ccc(S(=O)(=O)Nc2ccccc2)cc1)c1ccco1 (stereo not given) | 13% (inactive) | 14.1% | – | –

Row | Compound | lipid storage change, negative = inhibition | cell number change | outcome | Potency
26 | Cc1cccc(C)c1OCc1nnc(SCC(=O)Nc2ccccc2F)o1 | 29.6% (inactive) | -7.4% | – | –
27 | CCc1nnc(NC(=O)CSc2nccn2-c2cccc(C)c2)s1 | – | 0.532% | inactive | –
28 | COc1ccccc1C(=O)Nc1ccc(C(=O)N2CCCCC2)cc1 | -8.52% (inactive) | -10.6% | – | –
29 | COc1ccc(OC)c(CCNC(=O)CCCc2nnc3n(C)c(=O)c4sccc4n23)c1 | – | -24.6% | – | 7.31 µM (active)
30 | COc1cc(OC)c(NC(=O)C(=O)CC(=O)c2ccc(C)cc2C)cc1Cl | -15.5% (inactive) | -12.6% | – | –
31 | CCN(c1ccccc1)S(=O)(=O)c1cc(C(=O)O)ccc1C | 14.4% (inactive) | -3.04% | – | –
32 | O=c1oc(-c2cccs2)nc2sc3c(c12)CCCCC3 | -9.97% (inactive) | 7.26% | – | –
33 | COc1ccc(C(=O)COC(=O)C(CCSC)NC(=O)COc2ccccc2)cc1 (stereo not given) | 7.97% (inactive) | -12.5% | – | –
34 | COc1ccc2cc(CCNC(=O)c3cccc([N+](=O)[O-])c3)c(=O)[nH]c2c1 | 1.68% (inactive) | 9.49% | – | –
35 | CCc1c(C)sc(NC(=S)NC(C)C2CCCO2)c1C(=O)OC (stereo not given) | -1.69% (inactive) | 8% | – | –
36 | CCOc1ccc(OCCN2CCCCC2)cc1 | -4.06% (inactive) | -0.326% | – | –
37 | Cc1nn(CC(=O)NCc2cccnc2)c(C)c1[N+](=O)[O-] | 4.48% (inactive) | 15.3% | – | –
38 | S=c1[nH]nc(CNc2cccc(Cl)c2)o1 | 3.6% (inactive) | 5.85% | – | –
39 | CCOc1ccc(NC(=O)CN(C)C(=O)COc2cccc3c2OC(C)(C)C3)cc1OCC | 0.121% (inactive) | -24.3% | – | –
40 | Brc1ccccc1OCCNCc1ccccc1 | – | 17.2% | inactive | –
41 | CCOC(=O)c1cc(-c2ccccc2)nn1Cc1cc(C)no1 | -32.4% (inactive) | -24% | – | –
42 | Cc1ccc2nc(SCC(=O)Nc3cc(C)on3)nc(=O)n2c1 | -10.5% [at 0.0737 µM] (inactive) | 23.9% | – | –
43 | CCOC(=O)N1CCN(c2c(N3CCN(c4ccc(OC)cc4)CC3)c(=O)c2=O)CC1 | 2.64% (inactive) | 5.73% | – | –
44 | Cc1nnsc1C(=O)NC1CCCc2c1cnn2-c1ccccc1F (stereo not given) | – | – | – | 4.11 µM (active)
45 | CC(C)(C)OC(=O)NCCCCCO | 4.7% (inactive) | -1.04% | – | –
46 | CC(=O)c1ccc(OC(C)C)c(CN2CCCCC2)c1 | -11.4% (inactive) | -4.17% | – | –
47 | N/C(=N\OC(=O)c1cccc2ccccc12)c1ccncc1 | – | 1.71% | inactive | –
48 | CC1(C(=O)NC2CCCCCCC2)CCC(=O)N1Cc1ccco1 (stereo not given) | -0.266% (inactive) | 2.23% | – | –
49 | Cc1ccc(C)c(/C=C2\CCn3c2nc2cc(C(=O)O)ccc2c3=O)c1 | -0.517% (inactive) | 6.53% | – | –
